Bioassay records as filed in PubChem BioAssay.
Only some compounds are listed: those with a hit (about 6.3% of all), similar ones and a draw of the others.
Mdm2 MdmX PPI = disrupts the human Mdm2-MdmX interaction. inhibition, % at 8 µM. 3% of 330,000 active. SaOS-2 split-luciferase Mdm2/MdmX complementation, luminescence. O15151+Q00987;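 active means inhibition of at least 50% at 8 µM in the primary screen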
Target sequence (O15151 whole entry, looked up): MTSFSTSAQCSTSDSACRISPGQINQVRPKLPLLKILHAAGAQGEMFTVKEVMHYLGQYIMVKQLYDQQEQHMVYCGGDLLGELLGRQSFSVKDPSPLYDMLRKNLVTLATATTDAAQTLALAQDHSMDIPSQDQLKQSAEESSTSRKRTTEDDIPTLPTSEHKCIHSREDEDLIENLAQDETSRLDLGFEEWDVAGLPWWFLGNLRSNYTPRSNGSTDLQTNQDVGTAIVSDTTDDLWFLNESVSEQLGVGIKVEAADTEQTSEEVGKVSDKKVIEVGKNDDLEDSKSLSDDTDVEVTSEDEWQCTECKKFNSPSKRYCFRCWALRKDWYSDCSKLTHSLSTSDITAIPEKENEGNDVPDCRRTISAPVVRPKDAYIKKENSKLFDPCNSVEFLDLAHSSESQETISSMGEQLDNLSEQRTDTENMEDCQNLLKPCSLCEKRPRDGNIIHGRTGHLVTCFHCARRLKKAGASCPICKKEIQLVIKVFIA
Target sequence (Q00987 whole entry, looked up): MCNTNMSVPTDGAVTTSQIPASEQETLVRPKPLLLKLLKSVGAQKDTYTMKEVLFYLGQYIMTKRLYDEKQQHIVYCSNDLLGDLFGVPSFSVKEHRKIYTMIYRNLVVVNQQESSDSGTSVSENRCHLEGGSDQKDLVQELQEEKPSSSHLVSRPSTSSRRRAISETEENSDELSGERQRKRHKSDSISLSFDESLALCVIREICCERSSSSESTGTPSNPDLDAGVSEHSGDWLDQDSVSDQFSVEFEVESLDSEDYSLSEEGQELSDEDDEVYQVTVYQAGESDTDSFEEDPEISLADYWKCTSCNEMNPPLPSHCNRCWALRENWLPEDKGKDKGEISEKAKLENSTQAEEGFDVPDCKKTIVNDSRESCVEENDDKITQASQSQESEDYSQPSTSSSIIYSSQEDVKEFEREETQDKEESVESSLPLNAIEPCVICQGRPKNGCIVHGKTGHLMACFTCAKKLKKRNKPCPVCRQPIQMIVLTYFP
tim23-1 inh = tim23-1 yeast growth inhibition; inhibition, % at 20 µM; S. cerevisiae tim23-1 growth, BacTiter-Glo luminescence, 24 h; 1.3% of 330,000 active;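 active means growth inhibition of the mutant yeast at or above 50%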;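 further: temperature-sensitive mutant grown at 25 °C; plate controls were DMSO-treated mutant yeast for no effect and medium wells lacking yeast for full effect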
tim10-1 inh = tim10-1 yeast growth inhibition | 2.2% of 330,000 active | S. cerevisiae tim10-1 ts strain growth, BacTiter-Glo, 24 h | inhibition, % at 20 µM;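 active means inhibition of at least 40%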;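 further: mutant grown at 25 °C; 0% = DMSO wells with yeast and 100% = wells holding no yeast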
MPTP block = permeability transition pore inhibition; AID 602449; inhibition, % at 10 µM; isolated mouse mitochondria, Ca2+ swelling absorbance, 30 min; 1.4% of 360,000 active;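 active means inhibition of 50% or more, scaled per plate between neutral and stimulator controls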;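 further: 0% = DMSO wells given calcium and 100% = 1 mM EGTA wells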
TIM10 inh = inhibits growth of TIM10 yeast strain | S. cerevisiae TIM10 strain growth, BacTiter-Glo luminescence, 24 h | inhibition, % at 10 µM | 1.4% of 330,000 active;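 active means inhibition of 40% or more at the single tested concentration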;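 further: wild-type TIM10 isogenic control strain grown at permissive 25 °C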
Mdm2 MdmX conf = confirmation of human Mdm2/MdmX interaction inhibitors. shares compounds with Mdm2 MdmX PPI. Mdm2-MdmX binding, luminescent assay. inhibition, % at 8 µM. 55% of 10,000 active; in the data active means inhibition above about 40%
Full FLuc ctr = counter-screen for Mdm2/MdmX inhibitors: full-length luciferase; SaOS-2 full-length luciferase counterscreen, luminescence; AID 504607; shares compounds with Mdm2 MdmX PPI; inhibition, % at 8 µM; 77% of 6,200 active;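 active means mean inhibition at 8 µM reaching about 37%, which flags the compound as non-specific, limit read from the data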;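 further: p53-null SaOS-2 cells with luciferase driven by a doxycycline-inducible promoter; compound on cells about two nights before reading with doxycycline added after day one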
An asterisk follows results filed as active; / = no result shown.

SMILES | Mdm2 MdmX PPI | tim23-1 inh | tim10-1 inh | MPTP block | TIM10 inh | Mdm2 MdmX conf | others
CCC(C)(C)NC(=O)c1cc(C(=O)OC)cc([N+](=O)[O-])c1 | -7 | -5 | 13 | 1 | 3 | /
C/C(=N\NC(=O)c1cc(-c2cccc(OC(C)C)c2)nc2ccccc12)c1cccnc1 | 22 | 24 | 6 | -1 | 4 | /
Cn1c(=O)c2c(SCC(=O)Nc3ccccc3F)nc(-c3ccccc3F)nc2n(C)c1=O | 71* | 4 | -31 | 1 | -11 | 40 | Full FLuc ctr=61*
Cc1ccc(OCc2cc(C(=O)N3CCCCCCC3)no2)cc1C | 14 | 30 | 25 | 0 | 14 | /
Cc1cc(OCC(=O)NCc2ccccn2)c2c(C)c(C)c(=O)oc2c1 | 23 | 16 | 22 | 0 | 8 | /
COc1ccc(NC(=O)c2nc[nH]c2C(=O)Nc2ccccc2C)cc1 | 58* | 3 | 11 | -7 | 28 | 54* | Full FLuc ctr=48*
CC(=O)Nc1cccc(-c2ccnc3c2CC(C(=O)NCc2cccs2)O3)c1 (configuration not stated) | / | / | / | 1 | / | /
Cc1c(NC(=O)Nc2ccc(Cl)cc2)c(=O)n(-c2ccccc2)n1C | -25 | 17 | -6 | -1 | -1 | /
COc1cc(C(=O)Nc2ccc3c(c2)CCN3C(C)=O)cc(OC)c1OC | 59* | 12 | -1 | -2 | 3 | 59* | Full FLuc ctr=62*
O=C(NCc1ccccc1)c1cc(C2CCCN(C(=O)c3ccccc3)C2)on1 (configuration not stated) | / | / | / | 0 | / | /
C=CC[C@@H](CC(=O)N(CCO)Cc1ccccc1)C(=O)N[C@@H](COC(=O)[C@@H](CC=C)Cc1ccc(F)cc1)Cc1c[nH]c2ccccc12 | 76* | 2 | 4 | 1 | 4 | 21
COc1ccc(C2CC(c3ccccc3)=NN2C(=O)COC(=O)c2cccc(O)c2)cc1 (configuration not stated) | 55* | 5 | 2 | 0 | 2 | -7
OC(Cc1cccc(C=NN2CCOCC2)n1)(C(F)(F)F)C(F)(F)F | / | / | / | 0 | / | /
N#Cc1c(SCC(=O)Nc2nc3ccc(Br)cc3s2)sc2c(O)cc(=O)[nH]c12 | 2 | 8 | 6 | -1 | -27 | /
COC(=O)c1cc(Cl)c(NC(=O)/C=C/c2ccc(Cl)cc2)cc1OC | 58* | 12 | -1 | 3 | -10 | -32
Cn1c(CNc2ccc(Cl)cc2)nc2ccccc21 | -29 | 21 | 14 | -1 | -7 | /
Nc1ncc(-c2ccccc2)c(-c2ccc(O)cc2O)n1 | 61* | 12 | 13 | -1 | 3 | 31
CCOc1ccc(N=C2SC(C(=O)Nc3ccccc3C#N)C(N)=C2C(=O)Nc2ccc(Cl)cc2)cc1 (configuration not stated) | -4 | 16 | 11 | 23 | 0 | /
COc1ccc(-n2nnnc2SCC(=O)Nc2cc(OC)c([N+](=O)[O-])cc2C)cc1 | 52* | -25 | 1 | 1 | 8 | 7
CC1(C(=O)NCCC#N)CCN1C(=O)Cc1ccc(-c2ccccc2)cc1 (configuration not stated) | / | / | / | -1 | / | /
COc1ccc(NC(=O)c2ccc(NC(=O)c3cccs3)cc2)cc1 | 67* | -21 | -9 | 1 | -24 | 26
O=C(CNC(=O)c1cccc(S(=O)(=O)N2CCc3ccccc32)c1)Nc1ccc(F)c(F)c1F | 81* | -10 | 1 | -1 | 1 | 84* | Full FLuc ctr=62*
COc1ccccc1/C=N/NC(=O)c1cccc(OC(F)(F)C(F)F)c1 | 12 | 32 | 27 | 5 | 0 | /
CCOC(=O)[C@]12CCC=C1N(Cc1ccco1)C(=O)[C@H](CC(=O)NCC1CCCCC1)C2 | / | / | / | -2 | / | /
CCOC(=O)C(CC)(CC)C(=O)/C=C/c1ccc(Br)cc1 | 71* | 23 | 11 | 0 | 0 | 39 | Full FLuc ctr=66*
SMILES | Mdm2 MdmX PPI | tim23-1 inh | tim10-1 inh | MPTP block | TIM10 inh | Mdm2 MdmX conf | others
O=C(N[C@H]1CC[C@H](CCNS(=O)(=O)c2ccc(Cl)cc2)O[C@@H]1CO)c1cccc(F)c1 | / | / | / | -2 | / | /
NC(=O)C1CCN(C2CC(=O)N(c3cccc(F)c3)C2=O)CC1 (configuration not stated) | 4 | 28 | 22 | 1 | 3 | /
COc1cc(C(=O)Nc2ccc3c(c2)Cc2ccccc2-3)cc(OC)c1OC | 47 | -13 | 10 | 4 | -18 | /
CCN1CCCC1CN(Cc1cc2ccc(C)cc2[nH]c1=O)C(=S)Nc1ccc(F)cc1 (configuration not stated) | 60* | 42 | 16 | -1 | 11 | 35 | Full FLuc ctr=63*
Cc1cc(-c2nnc(CSc3nnc(NC(=O)c4ccc(C(C)(C)C)cc4)s3)o2)ccc1[N+](=O)[O-] | 59* | 1 | -1 | 3 | -2 | 7
O=C(Cn1ncc2ccccc2c1=O)Nc1cccc(C(F)(F)F)c1 | / | / | / | 0 | / | /
Clc1ccc(Cl)c(OCCCCNCc2ccccc2)c1 | 30 | 14 | -34 | 8 | -27 | /
COc1cc(F)ccc1-c1csc(C(C)(NC(C)=O)c2ccccc2)n1 (configuration not stated) | / | / | / | 0 | / | /
O=C(CSc1ccc2c(c1)OCCO2)Nc1ccc(Br)cn1 | 64* | 30 | 15 | 2 | -4 | 19
CCOc1cc(CNC2CCCC2)cc(Cl)c1OCc1ccc(F)cc1 | 58* | 7 | 10 | 2 | 19 | 44* | Full FLuc ctr=80*
O=C(CO)N/N=C/c1c2ccccc2cc2ccccc12 | 22 | 0 | 17 | 1 | 7 | /
CN(Cc1ccccc1)c1nccn2ccnc12 | / | / | / | 1 | / | /
COc1ccccc1C(=O)NC(=Nc1nc2ccccc2o1)NC(=O)c1ccccc1OC | 88* | 14 | 13 | 1 | 1 | 55* | Full FLuc ctr=88*
O=C(Nc1ccccc1F)c1csc(COCCO)n1 | / | / | / | 1 | / | /
COc1cccc(C#Cc2ccc3c(c2)O[C@H](CN(C)C)[C@@H](C)CN([C@@H](C)CO)S3(=O)=O)c1 | / | / | / | -2 | / | /
Cc1ccc(Cc2cnc(NC(=O)/C(C#N)=C/c3ccc(-c4ccc([N+](=O)[O-])cc4)o3)s2)cc1 | 58* | 2 | 9 | 0 | 3 | 5
N=c1n(CCN2CCCCC2)c2ccccc2n1CC(O)c1cccc(Br)c1 (configuration not stated) | 98* | -25 | -5 | 3 | -3 | 78* | Full FLuc ctr=34
CNc1cc(-c2cccc(OC)c2F)nc2ccnn12 | / | / | / | 0 | / | /
O=C(Nc1ccc(F)cc1)c1nc[nH]c1C(=O)Nc1ccc([N+](=O)[O-])cc1 | 92* | -6 | 24 | 0 | 2 | 26
